USP17 inh: inhibitors of human USP17 deubiquitinase | AID 1645855, 2021 | inhibition, % at 50 µM | hit rate 6.5% among 47,000 | purified USP17, Ub-rhodamine cleavage fluorescence, 3 h
USP7 inh: inhibitors of human USP7 deubiquitinase. Ubiquitin carboxyl-terminal hydrolase 7 (Homo sapiens), Q93009. purified USP7, Ub-rhodamine cleavage fluorescence. inhibition, % at 20 µM. hit rate 0.3% among 47,000
USP30 block: inhibitors of human USP30 deubiquitinase | Ubiquitin carboxyl-terminal hydrolase 30 (Homo sapiens), Q70CQ3 | purified USP30, Ub-rhodamine cleavage fluorescence | inhibition, % at 25 µM | hit rate 5.3% among 47,000 | AID 1645860, 2021
Target sequence (Q70CQ3 whole entry, looked up): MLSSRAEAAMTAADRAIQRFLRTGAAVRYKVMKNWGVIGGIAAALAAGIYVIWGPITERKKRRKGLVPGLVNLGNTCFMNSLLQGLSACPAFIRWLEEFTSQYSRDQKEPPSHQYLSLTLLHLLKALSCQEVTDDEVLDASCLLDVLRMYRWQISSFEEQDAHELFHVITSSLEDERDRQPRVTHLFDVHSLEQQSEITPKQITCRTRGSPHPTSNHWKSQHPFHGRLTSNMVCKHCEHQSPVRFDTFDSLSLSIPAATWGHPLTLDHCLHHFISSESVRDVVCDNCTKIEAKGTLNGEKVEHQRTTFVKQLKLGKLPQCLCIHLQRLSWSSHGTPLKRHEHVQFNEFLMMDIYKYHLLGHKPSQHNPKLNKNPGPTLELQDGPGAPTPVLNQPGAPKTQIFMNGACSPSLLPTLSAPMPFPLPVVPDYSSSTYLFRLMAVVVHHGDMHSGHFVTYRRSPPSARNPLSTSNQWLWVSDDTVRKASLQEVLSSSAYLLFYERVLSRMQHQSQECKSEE
UCHL1 block: inhibitors of human UCHL1 deubiquitinase; hit rate 0.2% among 47,000; inhibition, % at 20 µM; purified UCHL1, Ub-rhodamine cleavage fluorescence; AID 1645859, 2021; Ubiquitin carboxyl-terminal hydrolase isozyme L1 (Homo sapiens), P09936
USP8 block: inhibitors of human USP8 deubiquitinase; purified USP8, Ub-rhodamine cleavage fluorescence, 30 min; inhibition, % at 20 µM; AID 1645853, 2021; Ubiquitin carboxyl-terminal hydrolase 8 (Homo sapiens), P40818; hit rate 4.2% among 47,000
USP10 inh: inhibitors of human USP10 deubiquitinase. AID 1645856, 2021. purified USP10, Ub-rhodamine fluorescence, 60 min. inhibition, % at 20 µM. hit rate 1.1% among 47,000. Ubiquitin carboxyl-terminal hydrolase 10 (Homo sapiens), Q14694
A number is an active result; - = inactive; . = no result shown. Only some compounds are listed: those with a hit (about 12% of all), similar ones and a draw of the others. Rule as the data show it: active = inhibition above about 30%; inactive = the rest.

SMILES	USP17 inh	USP7 inh	USP30 block	UCHL1 block	USP8 block	USP10 inh
O=C(COc1ccccc1-c1nnc(-c2ccccc2)o1)NCc1ccc(F)cc1	-	-	-	-	56	-
O=C(C(c1ccccc1)c1ccccc1)N1CCC(c2nc3c(nnn3Cc3c(F)cccc3Cl)c(=O)[nH]2)CC1	51	-	44	-	-	-
COc1ccc2[nH]cc(C(=O)c3ccc(F)cc3)c(=O)c2c1	-	-	.	-	-	-
COc1ccccc1-c1nc(SCc2ccccn2)n[nH]1	-	-	-	-	-	-
Cn1c2ccccc2c(=O)c2c(=O)n(Cc3ccco3)c(C3CCCCC3)nc21	-	-	-	-	30.5	-
COc1ccc(-c2cc(-c3nnc(COC(=O)CC4CCCC4)o3)c3ccccc3n2)cc1OC	-	-	-	-	64	-
O=C(Nc1ccnn1Cc1ccco1)c1cccnc1SC(F)F	-	-	-	-	-	-
Cc1noc2nc(C)n(CC(=O)N(C)Cc3ccccc3)c(=O)c12	-	-	-	-	-	-
COc1ccc(S(=O)(=O)c2ccc(NC(=O)c3cccc(Cl)c3)cc2C#N)cc1	33	-	-	-	-	-
Cn1cccc1C(=O)N1C[C@H](OCc2ccccn2)[C@H]2OCCC[C@H]21	-	-	-	-	-	-
COc1ccc(-c2cc(-c3nnc(COC(=O)c4cccc([N+](=O)[O-])c4C)o3)c3ccccc3n2)cc1OC	-	-	-	-	68	-
O=C(NCc1ccccc1Cl)c1csnn1	-	-	-	-	-	-
O=C(Nc1cc(F)c2nc(N3CCOCC3)ccc2c1)C1CCC1	42.2	-	-	-	77.6	-
Cc1ccc(NC(=O)c2cnc(N3CCOCC3)nc2)cc1F	89	-	46	-	-	-
COc1ccc(-c2cc(-c3nnc(COC(=O)CNS(=O)(=O)c4ccccc4)o3)c3ccccc3n2)cc1OC	-	-	-	-	-	-
O=C(Nc1ccc2c(c1)OCO2)c1[nH]nc2c1CCc1ccccc1-2	66	-	-	-	85	-
COc1ccc(NC(=O)c2ccc(-c3ccc(N4CCCC4)nn3)cc2)c(OC)c1	41	-	-	-	-	-
CCOc1c(OC)cccc1C1CN2C(=O)c3ccccc3C2c2[nH]c3ccccc3c21 (centres undefined)	-	-	-	-	-	-
CC(OC(=O)c1ccc(N2CCCC2=O)cc1)C(=O)Nc1ccc2c(c1)OCO2 (centres undefined)	-	-	-	-	56	-
Cc1cccc(Cn2nc(C(C)(C)C)cc2C(=O)NCc2cccs2)c1	-	-	-	-	-	-
O=C(NCc1cccnc1)[C@H]1CO[C@H]2CCN(C3CCCC3)C[C@H]2C1	-	-	-	-	-	-
Cc1cc(-c2ccc(S(=O)(=O)NCc3ccccc3C)s2)on1	35.4	-	37.0	-	-	-
CCn1c(SCC(=O)Nc2cccc(Cl)c2C)nc(=O)c2c(C)cc(C)nc21	-	-	-	-	-	-
CC(C)(C)CC(=O)N1CCC(c2nc3c(nnn3Cc3c(F)cccc3Cl)c(=O)[nH]2)CC1	-	-	-	-	-	-
Cc1ccc(CNC(=O)c2cccc(N3C(=O)C(C)(C)CS3(=O)=O)c2)cc1	-	-	-	-	-	-
SMILES	USP17 inh	USP7 inh	USP30 block	UCHL1 block	USP8 block	USP10 inh
COc1ccc(S(=O)(=O)N2CCC(CN3CCCCC3)CC2)cc1OC	-	-	-	-	-	-
COC(=O)c1cc2cc(NC(=O)c3cccc(Cl)c3)ccc2s1	-	-	36	-	-	-
Cc1ccc(NC(=O)CC2C(=O)Nc3nc(-c4ccccc4)nn32)cc1 (centres undefined)	44.6	-	-	-	-	-
Cc1ccc(CN2CCCn3nc(C(=O)NCCc4ccco4)cc3C2=O)cc1	-	-	-	-	-	-
COc1cccc(CNC(=O)CSc2nc(-c3ccco3)nc3cc(=O)[nH]n23)c1	-	-	-	-	-	-
O=C(Nc1c(F)cccc1F)N1CCc2[nH]cnc2C1c1ccccn1 (centres undefined)	-	-	-	-	-	-
CNC(=O)c1cnn2c(C3CCCN3C(=O)C(C)(C)C)ccnc12 (centres undefined)	-	-	-	-	-	-
COc1ccc(C(=O)NCc2csc3ccccc23)cc1	-	-	64.2	-	-	-
COc1ccccc1NC(=O)COc1cc(C)nc(-c2ccc(C)cc2)n1	56	-	62	-	-	-
Cc1ccc(COc2cc(C(=O)NC(C)C)c3ccccc3n2)cc1	-	-	35	-	-	-
CC(C)(C)OC(=O)N[C@@H](Cc1ccccc1)C(=O)NCC1CCC(C(=O)NCCc2c[nH]c3ccccc23)CC1 (some centres undefined)	44	-	-	-	-	-
Cc1ccc(CNC(=O)Cn2c(N3CCCCC3)nc(C)cc2=O)cc1	40.6	-	35.9	-	-	-
CC(C)C[C@@H]1NC(=O)[C@H](Cc2ccccc2)N(C)C(=O)[C@H](C)NC(=O)c2ccccc2NC(=O)[C@H](Cc2ccc(O)cc2)N(C)C1=O	41	-	-	-	-	-
O=C(/C=C/c1cccc([N+](=O)[O-])c1)Nc1nc2n(n1)C(c1ccccc1)CC(=O)N2 (centres undefined)	-	-	38	-	-	-
CCCc1nc2c(sc3nc4c(cc32)COC(C)(C)C4)c(=O)n1CC(=O)Nc1ccccc1C	62	-	-	-	-	-
Cc1cc2nc(-c3ccc(SCc4ccccn4)nc3)[nH]c2cc1C	57	-	-	-	-	-
Cc1ccc(CNC(=O)C2CC(=O)N(c3ccc(OCC(=O)Nc4ccc(C)cc4C)cc3)C2)cc1 (centres undefined)	-	-	-	-	-	-
O=C(Cn1c(=O)[nH]c2c(-c3ccccc3)c[nH]c2c1=O)NCc1ccco1	44.9	-	.	-	-	-
CCOC(=O)C1CCN(C(=O)CCC(=O)Nc2ccc3nc(N4CCN(CC)CC4)cc(C)c3c2)CC1	-	-	-	-	-	-
COc1cc2c(cc1OC)CN(C(=O)CCS(=O)(=O)c1ccc(Cl)cc1)CC2	32	-	-	-	76	-
Cc1csc(NC(=O)c2c[nH]c3ccc(F)cc3c2=O)n1	-	-	-	-	85	46
COc1ccc(/C=C/C(=O)Nc2nc(-c3ccc(Cl)cc3Cl)cs2)cc1OC	-	-	-	-	-	-
Cc1nccn1-c1cc(N2CCN(CC(C)C)CC2)nc2ccnn12	-	-	-	-	-	-
Cc1ccc(-n2nc(C)c3c(C)cc(C(=O)NCc4cccs4)nc32)cc1	31	-	46	-	-	-
